Screens deposited in PubChem BioAssay by several laboratories.
Beta cell apopt = beta cell apoptosis inhibition; INS-1E cytokine-induced death, ATP luminescence, 48 h; percent of positive-control rescue, neutral wells zero; protection from apoptosis, % (test concentration not listed); 300,000 tested, 0.8% active;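 active means Every replicate reaches about 75%, or at least half do and their mean reaches it too, limit read from the data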;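 further: 0% = cytokine-treated negative control wells and 100% = positive control rescue; higher means more ATP so stronger rescue from cytokine killing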
697 NFkB inh = lowers PMA/ionomycin-induced NF-kB signal in 697 B cells; 330,000 tested, 0.33% active; inhibition, % at 4 µM; 697 B-cell NF-kB luciferase reporter, 16 h; in the data active means inhibition above about 35%
Gli-Sufu block = blocks Gli-Sufu signaling in a luciferase reporter; 340,000 tested, 0.74% active; inhibition, % at 5 µM; AID 588413; Sufu-KO-LIGHT fibroblasts, Gli luciferase reporter luminescence;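 active means inhibition above about 55%, limit read from the data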;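 further: 0% = DMSO-treated cells and 100% = wells with medium but no cells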
Mdm2-MdmX inh = inhibitors of human Mdm2/MdmX interaction; O15151+Q00987; SaOS-2 split-luciferase Mdm2/MdmX complementation, luminescence; inhibition, % at 8 µM; 330,000 tested, 3% active; AID 485346;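 active means inhibition of at least 50% at 8 µM in the primary screen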
Target sequence (O15151 whole entry, looked up): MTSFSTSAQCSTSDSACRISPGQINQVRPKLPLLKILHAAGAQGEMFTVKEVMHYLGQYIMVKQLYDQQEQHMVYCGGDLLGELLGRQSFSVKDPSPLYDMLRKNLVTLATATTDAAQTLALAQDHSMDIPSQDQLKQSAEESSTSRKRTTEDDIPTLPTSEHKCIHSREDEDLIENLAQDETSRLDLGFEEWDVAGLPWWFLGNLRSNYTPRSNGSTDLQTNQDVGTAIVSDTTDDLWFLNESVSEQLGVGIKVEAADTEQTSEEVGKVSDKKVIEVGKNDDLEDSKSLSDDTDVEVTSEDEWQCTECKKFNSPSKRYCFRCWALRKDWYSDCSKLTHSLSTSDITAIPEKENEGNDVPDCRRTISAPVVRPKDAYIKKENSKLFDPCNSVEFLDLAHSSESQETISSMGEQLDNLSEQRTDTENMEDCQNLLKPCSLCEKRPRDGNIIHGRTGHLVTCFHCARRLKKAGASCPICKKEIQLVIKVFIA
Target sequence (Q00987 whole entry, looked up): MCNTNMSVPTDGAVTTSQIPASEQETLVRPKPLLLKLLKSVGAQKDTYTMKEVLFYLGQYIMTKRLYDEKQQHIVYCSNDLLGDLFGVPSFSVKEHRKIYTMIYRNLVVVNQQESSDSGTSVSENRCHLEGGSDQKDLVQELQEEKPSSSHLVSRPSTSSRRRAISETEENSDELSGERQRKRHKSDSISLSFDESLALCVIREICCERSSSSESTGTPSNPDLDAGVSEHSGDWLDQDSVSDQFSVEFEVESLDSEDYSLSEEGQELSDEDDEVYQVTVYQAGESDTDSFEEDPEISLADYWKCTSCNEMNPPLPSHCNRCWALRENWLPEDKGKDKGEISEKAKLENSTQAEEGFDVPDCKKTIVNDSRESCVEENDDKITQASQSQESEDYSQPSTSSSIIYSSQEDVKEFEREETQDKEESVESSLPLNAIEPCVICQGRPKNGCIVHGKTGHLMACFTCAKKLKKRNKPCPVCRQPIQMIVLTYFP
Jurkat NFkB inh = lowers PMA/ionomycin-induced NF-kB signal in Jurkat cells; PMA/ionomycin-induced NF-kB luciferase reporter, luminescence; inhibition, % at 4 µM; 330,000 tested, 0.53% active; AID 435003; in the data active means inhibition above about 50%
Mdm2-MdmX conf = confirmation of human Mdm2/MdmX interaction inhibitors. shares compounds with Mdm2-MdmX inh. Mdm2-MdmX binding, luminescent assay. inhibition, % at 8 µM. 10,000 tested, 55% active. AID 489028; in the data active means inhibition above about 40%
FLuc counter = counter-screen for Mdm2/MdmX inhibitors: full-length luciferase; shares compounds with Mdm2-MdmX inh; SaOS-2 full-length luciferase counterscreen, luminescence; inhibition, % at 8 µM; 6,200 tested, 77% active; AID 504607;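 active means mean inhibition at 8 µM reaching about 37%, which flags the compound as non-specific, limit read from the data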;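 further: p53-null SaOS-2 cells with luciferase driven by a doxycycline-inducible promoter; compound on cells about two nights before reading with doxycycline added after day one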
An asterisk follows results filed as active; · = no result shown. In the library only some 4% were active in any assay of this set; here they are far more common.

SMILES	Beta cell apopt	697 NFkB inh	Gli-Sufu block	Mdm2-MdmX inh	Jurkat NFkB inh	Mdm2-MdmX conf	FLuc counter
COc1ccc(CN2C(=O)c3ccccc3C2=O)cc1C(=O)Nc1ccccc1N1CCOCC1	-0.6	1.9	4.2	20.8	12.1	·	·
O=c1[nH][nH]c(-c2ccccc2O)c1C(C[N+](=O)[O-])c1ccc(Br)cc1 (centres undefined)	2.6	-3.4	16.0	53.8*	7.1	23.0	·
Cc1cc(Nc2ccccc2)n(-c2ccccc2)n1	-3.3	13.3	-1.9	11.5	-3.9	·	·
Cc1cc2c(C)cc(=O)[nH]c2cc1NC(=O)CCl	-14.8	17.7	19.9	39.8	14.8	·	·
COc1ccc(C=NNc2ccc([N+](=O)[O-])cc2S(=O)(=O)Nc2ccccc2C(=O)O)cc1OC	3.8	-7.5	3.5	-10.4	-12.5	·	·
CNc1[nH]c(=O)[nH]c(=O)c1N=Nc1cc(Cl)ccc1Cl	0.7	-19.1	9.7	-7.2	2.9	·	·
Oc1ccc(Nc2nc(-c3ccccc3)nc3ccccc23)cc1	4.9	12.2	25.8	33.8	0.0	·	·
CCc1noc(C)c1C(=O)N1CCCSC1=Nc1ccccc1C(C)C	3.5	-10.1	-4.3	13.8	-7.5	·	·
COc1cccc(C(=O)Nc2nc(-c3ccc(S(=O)(=O)N4CCOCC4)cc3)cs2)c1	7.4	2.1	42.7	58.0*	10.1	4.0	·
COc1ccc2[nH]c(C(=O)N/N=C/c3ccc(O)cc3O)cc2c1	120.6*	-38.9	40.6	71.0*	36.3	83.3*	31.2
CSc1cccc(N2CC(C(=O)NCCC3=CCCCC3)CC2=O)c1 (centres undefined)	2.0	9.1	-5.6	-14.0	8.6	·	·
Cc1ccc(NC(=O)c2cc(C(C)(C)C)nn2Cc2ccccc2)cc1	·	-244.0	1.1	74.3*	-68.7	55.5*	59.2*
Cc1csc(NC(=O)COc2ccc3c(C)cc(=O)oc3c2)n1	-5.0	-1.0	-2.0	66.8*	-27.0	9.7	·
C=CC[C@H](CC(=O)N(CCO)Cc1ccccc1)C(=O)NCCOC(=O)[C@@H](CC=C)Cc1ccc(F)cc1	-1.3	-13.2	-7.4	14.3	-7.5	·	·
COc1ccccc1C(=O)NCCC(=O)NCc1cccnc1	-5.9	15.8	-2.8	-14.4	13.1	·	·
Cc1ccc(-n2cc(CNCCCn3ccnc3C)c(-c3ccc(F)cc3)n2)cc1	6.9	1.3	10.9	73.0*	4.1	29.6	·
CCc1c(C#N)c(SCCC(=O)Nc2ccc(F)cc2)nc2c1C(=O)CC(C)(C)C2	-6.0	-3.5	-3.0	55.5*	-0.2	11.3	·
COc1cc([N+](=O)[O-])ccc1NC(=O)CC1SC(=Nc2ccc(F)cc2)N(CCC2=CCCCC2)C1=O (centres undefined)	110.5*	-7.7	13.0	76.9*	12.5	85.3*	64.8*
O=C(O)C1C2CCC(O2)C1C(=O)Nc1ccccc1Br (centres undefined)	0.4	2.5	4.9	23.3	10.0	·	·
CNc1nc(-c2ccccn2)nnc1-c1ccccc1	-4.2	1.6	23.8	25.5	-7.7	·	·
Cc1cc(N2CCN(C)CC2)ccc1NC(=O)c1cccc(S(=O)(=O)N2CCc3ccccc3C2)c1	5.2	-22.3	9.2	96.1*	-6.1	36.1	73.0*
N/C(=N\OC(=O)C12CC3CC(CC(C3)C1)C2)c1ccncc1	·	-27.6	-5.1	83.7*	13.8	14.1	·
Cc1nc2c(sc3nc(N4CCOCC4)c4c(c32)CC(C)(C)OC4)c(-c2ccc(Cl)cc2)c1C(=O)O	8.3	12.6	-8.5	64.5*	-5.4	31.9	·
Cc1ccc(N2CC(C(=O)NCCS(=O)(=O)N3CCN(c4ccc(F)cc4)CC3)CC2=O)cc1 (centres undefined)	·	5.0	-9.7	25.0	13.6	·	·
O=C(Cc1cccs1)NCCSc1c(-c2ccc(Cl)cc2)[nH]c2ccccc12	36.9	-4.2	-0.9	77.0*	5.9	25.2	·
SMILES	Beta cell apopt	697 NFkB inh	Gli-Sufu block	Mdm2-MdmX inh	Jurkat NFkB inh	Mdm2-MdmX conf	FLuc counter
O=C(Nc1ccccc1)c1ccc(CN2CCc3ccccc3C2)cc1	-0.5	-5.9	-3.4	16.5	12.7	·	·
COc1cc(-c2nc(-c3ccccc3)c(-c3cccs3)[nH]2)cc(OC)c1OC	40.7	17.5	21.0	76.0*	-1.5	40.0*	100.2*
CC1(C)Cc2c(c(N3CCCC3)nc3sc4c(N5CCNCC5)ncnc4c23)CO1	·	-1.1	8.0	57.5*	17.1	5.3	·
COC(=O)C1=C(C)N(Cc2ccccc2)C(=NCc2ccc3c(c2)OCO3)N[C@H]1c1ccccc1	-6.5	9.7	35.3	56.4*	11.2	8.5	·
CCCNC(=O)COC(=O)c1cccnc1Nc1ccccc1F	-0.2	6.1	-4.3	-1.0	1.0	·	·
Cn1nnnc1Sc1ncnc2scc(-c3cccs3)c12	-83.7	-69.0	25.4	97.5*	-0.7	89.5*	55.8*
O=C1CSC(c2ccccc2[N+](=O)[O-])N1CCc1ccccc1 (centres undefined)	-5.9	0.1	3.2	20.0	5.3	·	·
Cc1ccc2nc(NC(=O)CSc3nc(=O)n(CCN(C)C)c4c3CCCC4)sc2c1	-4.2	-32.2	9.9	65.5*	-24.9	49.0*	71.1*
COc1ccc(S(=O)(=O)n2ccnc2C)c(C)c1C	2.4	13.1	-17.6	25.9	-0.1	·	·
Cc1ccc(NC(=O)CNC(=O)c2cccs2)cc1S(=O)(=O)Nc1ccc(Cl)cc1	-2.8	·	-4.5	·	·	·	·
CC1(C)CC(=O)C(N=Nc2cc(S(=O)(=O)N3CCOCC3)ccc2Cl)=C(O)C1	10.1	-14.1	-3.8	-7.7	-14.2	·	·
COc1ccc(CNC[C@H]2O[C@@H](n3cnc4c(N)ncnc43)[C@H](O)[C@@H]2O)cc1OC	-2.2	2.3	-5.9	4.8	1.7	·	·
CN(C)c1ccc(Nc2ncnc3ccc(Br)cc23)cc1	-5.1	-32.8	-20.2	77.9*	12.3	68.5*	37.3*
CCN1CCCC1CNC(=O)c1cc2c(-c3ccc(Cl)cc3)nn(C)c2s1 (centres undefined)	·	-5.9	11.3	65.0*	-21.3	10.9	·
O=C(Nc1ccnn1C1CCN(CC(O)CO)CC1)C1CCCC1 (centres undefined)	-1.5	10.6	-10.8	-0.1	0.1	·	·
CCCC(=O)N1CCN(c2ccc(NC(=O)c3cc4ccccc4o3)cc2Cl)CC1	68.0	-60.0	0.8	100.0*	40.4	58.5*	12.9
